Shown are actives, neighbours in structure and some others; about 3.2% of the full set was active somewhere.
CendR NRP1 mod: modulators of CendR peptide binding to human neuropilin-1 | O14786 | inhibition, % at 25 µM | AID 602438 | 360,000 compounds, 0.85% hits | FAM-RPARPAR peptide binding to NRP-1, fluorescence polarization;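 active = inhibition or corrected inhibition above about 18%, plus a signal ratio from 0.5 to 1.5, limit read from the data, passing the limit was not always enough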
MEKK3 PB1 HTS: modulators (inhibitors or enhancers) of MEK5 binding to human MEKK3 PB1 domain. Q99759. bead-based flow cytometry, Alexa488-MEK5 binding to MEKK3; actives lie on both sides; 0 = blocked by unlabeled MEK5, 100 = vehicle. binding response (% of control), % at 10 µM. 290,000 compounds, 1.4% hits. AID 1529;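 active = binding response more than 3 SD above or below the average of its plate-row segment, actives on both sides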;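 also: Alexa488 bead fluorescence after subtracting the streptavidin-only scavenger bead signal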
Target sequence (Q99759 whole entry, looked up, the tested form may be a part): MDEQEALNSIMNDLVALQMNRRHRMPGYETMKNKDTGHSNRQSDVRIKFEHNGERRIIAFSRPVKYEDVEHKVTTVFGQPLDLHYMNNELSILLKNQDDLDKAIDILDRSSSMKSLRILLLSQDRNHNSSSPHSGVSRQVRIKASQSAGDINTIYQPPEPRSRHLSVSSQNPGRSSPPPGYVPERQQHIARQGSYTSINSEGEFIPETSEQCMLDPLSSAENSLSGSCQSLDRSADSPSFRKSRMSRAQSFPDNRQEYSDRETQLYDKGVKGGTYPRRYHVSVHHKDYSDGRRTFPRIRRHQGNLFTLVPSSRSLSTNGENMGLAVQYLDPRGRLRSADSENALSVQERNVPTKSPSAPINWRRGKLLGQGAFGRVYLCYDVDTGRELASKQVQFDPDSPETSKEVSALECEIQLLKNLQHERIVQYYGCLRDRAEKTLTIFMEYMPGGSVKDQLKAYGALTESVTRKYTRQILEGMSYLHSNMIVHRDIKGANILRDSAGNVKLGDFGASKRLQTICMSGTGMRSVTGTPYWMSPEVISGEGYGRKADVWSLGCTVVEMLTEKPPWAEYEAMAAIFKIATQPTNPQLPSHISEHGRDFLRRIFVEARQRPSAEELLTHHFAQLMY
SKN-1 block: inhibitors of C. elegans SKN-1. 360,000 compounds, 0.49% hits. AID 624304. inhibition, % at 21.8 µM. C. elegans VP596 Pgst-4::GFP/RFP ratio, acrylamide-induced, 24 h;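 active = interference check ratio from 0.5 to 1.5 plus GFP to RFP signal ratio inhibition reaching or exceeding a fixed threshold, cut at about 30% in these data, passing the limit was not always enough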
MEKK2 mut-MEK5: signal of MEK5 binding to mutant human MEKK2 PB1 domain; bead flow cytometry, Alexa488-MEK5 binding to MEKK2 mutant; 290,000 compounds, 0.35% hits; percent response, % at 10 µM; in the data active = percent response above about 24%, passing the limit was not always enough
MEKK2 WT-MEK5: raises or lowers MEK5 binding to wildtype human MEKK2 PB1 domain. bead flow cytometry, Alexa488-MEK5 binding to MEKK2 WT; actives lie on both sides. binding response (% of control), % at 10 µM. 290,000 compounds, 1.1% hits. AID 1531; in the data active = binding response below about 67% or above about 130%
Numbers without * were called inactive.

Screening C/C(=N\NC(=O)c1cc(O)ccc1O)c1cccc(NC(=O)c2cccc(Cl)c2)c1 returned CendR NRP1 mod 23*, MEKK3 PB1 HTS 97, SKN-1 block 3, MEKK2 mut-MEK5 4 and MEKK2 WT-MEK5 100.
O=C(Cn1cnc2c(OCc3ccccc3)ncnc21)NCCN1CCOCC1 was read as CendR NRP1 mod -11 and SKN-1 block 2.
Screening Cc1cccc2[nH]c(CCNC(=O)C3CCC(=O)N(CCc4cccc(F)c4)C3)nc12 (stereo not drawn) returned CendR NRP1 mod -1, MEKK3 PB1 HTS 100, SKN-1 block 0, MEKK2 mut-MEK5 1 and MEKK2 WT-MEK5 100.
For COc1ccc(N=C2C(=Nc3ccc(OC)cc3)N(c3ccc(OC)cc3)C(=S)N2C(=O)c2ccc(OC)cc2)cc1 the results were CendR NRP1 mod -10, MEKK3 PB1 HTS 109, SKN-1 block 30, MEKK2 mut-MEK5 -2 and MEKK2 WT-MEK5 102.
For CC1=Nc2ccc(C)cc2/C1=C/c1c(N)n2nc(CC(=O)N3CCOCC3)sc2nc1=O the results were CendR NRP1 mod -70, MEKK3 PB1 HTS 104, SKN-1 block 38*, MEKK2 mut-MEK5 0 and MEKK2 WT-MEK5 107.
`Cc1cc(NC(=O)COC(=O)[C@@H]2CCCN2C(=O)c2cccs2)no1` gave CendR NRP1 mod 2 and SKN-1 block -1.
CCOc1ccccc1C(=O)Nc1ccc(S(=O)(=O)N2CCN(C)CC2)cc1 was read as CendR NRP1 mod 0, MEKK3 PB1 HTS 103, SKN-1 block 13, MEKK2 mut-MEK5 2 and MEKK2 WT-MEK5 103.
COc1ccccc1NC(=O)CN1CCN(C2c3ccccc3-c3ccccc32)CC1 was read as CendR NRP1 mod 2, MEKK3 PB1 HTS 95, SKN-1 block 37*, MEKK2 mut-MEK5 -20 and MEKK2 WT-MEK5 89.
For CN(C)CCCN1C(=O)c2cccc3c([N+](=O)[O-])ccc(c23)C1=O the results were CendR NRP1 mod 29*, MEKK3 PB1 HTS 99, SKN-1 block -12, MEKK2 mut-MEK5 0 and MEKK2 WT-MEK5 98.
C[C@@H](NC(=O)c1[nH]cnc1C(=O)Nc1ccccc1)c1ccccc1 was read as CendR NRP1 mod 9 and SKN-1 block -4.
For CC(C)(C)OC(=O)[C@H](CCCCN)NC(=O)c1[nH]cnc1C(=O)N[C@@H](Cc1ccccc1)C(=O)OCc1ccccc1 the results were CendR NRP1 mod 28* and SKN-1 block -8.
O=C(NCCc1ccccn1)c1ccc(S(=O)(=O)N2CCCCCC2)cc1 was read as CendR NRP1 mod -11, MEKK3 PB1 HTS 96, SKN-1 block 39*, MEKK2 mut-MEK5 -3 and MEKK2 WT-MEK5 97.
Screening CC(C)(C)S(=O)N1Cc2cc(C(=O)NCC(F)(F)F)nc(-c3cccc(-c4cccc(F)c4)c3)c2[C@H]1CCO (stereo partly drawn) returned CendR NRP1 mod -4 and SKN-1 block 9.
`ClN=C1C=CC=CC1=NCl` gave CendR NRP1 mod 19 and SKN-1 block 21.
Screening COc1ccc(S(=O)(=O)N(CC(=O)N2CCN(c3ccccc3OC)CC2)c2ccccc2)cc1 returned CendR NRP1 mod -4, MEKK3 PB1 HTS 97, SKN-1 block 37*, MEKK2 mut-MEK5 5 and MEKK2 WT-MEK5 107.
`C#CCNC(=O)C[C@@H]1C[C@@]2(C(=O)OC)CC(C)(C)CC=C2N(CCCCCCCC)C1=O` gave CendR NRP1 mod 6 and SKN-1 block 4.
`CCCCn1nnnc1C(c1cc2ccccc2o1)N1CCN(c2c(C)cccc2C)CC1` (stereo not drawn) gave CendR NRP1 mod 26* and SKN-1 block -6.
COc1cccc(C(O)c2nc(-c3cncnc3)cs2)c1 (stereo not drawn) was read as CendR NRP1 mod 13 and SKN-1 block 9.
O=C(Nc1ccc2c(c1)OCCO2)c1cccc(C(=O)Nc2ccc3c(c2)OCCO3)c1 was read as CendR NRP1 mod -3, MEKK3 PB1 HTS 105, SKN-1 block -2, MEKK2 mut-MEK5 8 and MEKK2 WT-MEK5 107.
`O=C(CN1C(=O)CCS(=O)(=O)c2ccccc21)NCc1ccccc1` gave CendR NRP1 mod 4, MEKK3 PB1 HTS 92, SKN-1 block 37*, MEKK2 mut-MEK5 -4 and MEKK2 WT-MEK5 98.
For CCOc1ccc(NC(=O)c2ccc3c(c2)C(=O)N(Cc2ccncc2)C3=O)cc1 the results were CendR NRP1 mod -10 and SKN-1 block 5.

Screening results deposited in PubChem by several laboratories.
